In PubChem BioAssay (NCI) one finds growth data, which are given here for eight compounds.

This is part of a sample that, as a whole, favours compounds with a hit. Of some 83,000 tested, about 20% had one in any assay.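 The endpoint reported here, percent growth, reads 100 for growth as untreated, 0 for no net growth and -100 for all cells dead.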 Unmarked numbers belong to inactive results. The source made the active and inactive calls. How the source made its calls: active means growth percent below 10; inactive means the rest.

Test systems include SK-MEL-2 melanoma; EKVX NSCLC; SN12C renal; UO-31 renal; TK-10 renal; ACHN renal; CAKI-1 renal; A498 renal; CCRF-CEM leukemia; MOLT-4 leukemia; OVCAR-8 ovarian; OVCAR-4 ovarian; SK-OV-3 ovarian; IGROV1 ovarian; OVCAR-3 ovarian; HS 578T breast; NCI/ADR-RES ovarian; OVCAR-5 ovarian; SR leukemia; RPMI-8226 leukemia.
Test in all cases: NCI-60 one-dose screen, 48 h (100 = growth as untreated, 0 = no growth, -100 = all killed)
What all share (details): 10 µM unless noted

Consider `NCCCNc1nc2ccccc2c2c(=O)c3cccc(Cl)c3sc12`, for which the growth in the assay on SK-MEL-2 melanoma is 99.4%; in the assay on EKVX NSCLC, 31.2%; with SN12C renal, 21.1%; in the assay with UO-31 renal it was 3.93% (active); with TK-10 renal, 58%; with ACHN renal, 7.6% (active). The growth with CAKI-1 renal is 17.1%; in the assay with A498 renal it was 65.2%; with CCRF-CEM leukemia, 2.48% (active); with MOLT-4 leukemia, -23.4% (active); in the assay with OVCAR-8 ovarian, -16.2% (active); with OVCAR-4 ovarian, 38.2%. Besides, the growth with SK-OV-3 ovarian is 73%; with IGROV1 ovarian, 7.81% (active); in the assay with OVCAR-3 ovarian, -51.5% (active); in the assay with HS 578T breast, 28.1%; in the assay with NCI/ADR-RES ovarian, 29.2%.

Regarding `COc1ccc(-c2nc(SCCC(C)C)nc(N/N=C\c3cccc([N+](=O)[O-])c3)c2C#N)cc1`, the growth was 80.4% in the assay on SK-MEL-2 melanoma; 40.9% with EKVX NSCLC; 35.5% in the assay on SN12C renal; 7.32% (active) in the assay on UO-31 renal; 42.5% in the assay with TK-10 renal; 15.8% with ACHN renal. The growth in the assay on CAKI-1 renal was 22.6%; in the assay with A498 renal it was 41.2%; in the assay with CCRF-CEM leukemia, 45.8%; with MOLT-4 leukemia, 73.1%; in the assay on OVCAR-8 ovarian it was 39.7%; in the assay on OVCAR-4 ovarian it was -13.3% (active). Further, the growth in the assay with SK-OV-3 ovarian was 63.4%; in the assay on IGROV1 ovarian, 38.8%; in the assay with OVCAR-3 ovarian it was -30.4% (active); with HS 578T breast it was 9.44% (active); in the assay on NCI/ADR-RES ovarian it was 56.2%.

In the case of `COc1ccc(N=C(c2ccccc2)C2C(=O)c3ccccc3C2=O)cc1`, the growth with SK-MEL-2 melanoma was 40.8%; in the assay on EKVX NSCLC, 104%; with SN12C renal it was 104%; with UO-31 renal, 40.5%; in the assay with TK-10 renal, 103%; in the assay on ACHN renal, 72.1%. Further, the growth with CAKI-1 renal was 88.1%; in the assay on A498 renal, 61.2%; in the assay on CCRF-CEM leukemia it was 46.1%; in the assay on MOLT-4 leukemia it was 49.2%; in the assay with OVCAR-8 ovarian it was 83.3%; in the assay with OVCAR-5 ovarian it was 104%. Moreover, the growth in the assay with OVCAR-4 ovarian was 77.3%; in the assay on SK-OV-3 ovarian it was 108%; in the assay on OVCAR-3 ovarian, 82.3%; in the assay on HS 578T breast it was 86.9%; in the assay on NCI/ADR-RES ovarian, 91.9%.

In the case of `Fc1cnc(NC2CC2)nc1-c1cnc2ccc(N3CCOCC3)cn12`, the growth is -34.1% (active) with SK-MEL-2 melanoma; -19.5% (active) in the assay on EKVX NSCLC; 8.74% (active) in the assay on SN12C renal; 7.85% (active) in the assay on UO-31 renal; 6.32% (active) in the assay with TK-10 renal; 3.03% (active) in the assay with ACHN renal. Also, the growth with CAKI-1 renal is 4.17% (active); in the assay on A498 renal, -29.5% (active); in the assay on CCRF-CEM leukemia, 6.3% (active); with MOLT-4 leukemia, 2.32% (active); in the assay on OVCAR-8 ovarian, 9.65% (active); in the assay on OVCAR-5 ovarian, -4.33% (active). The growth in the assay with SK-OV-3 ovarian was 20.6%; in the assay on IGROV1 ovarian, 4.44% (active); in the assay with OVCAR-3 ovarian it was 4.44% (active); in the assay with HS 578T breast, -7.95% (active); with NCI/ADR-RES ovarian, 7.33% (active).

For the compound `Cc1cc(N2CCCC2)nc(NCc2cc(Nc3ccnc4cc(Cl)ccc34)ccc2F)n1`, the growth with SK-MEL-2 melanoma is -79.6% (active); with EKVX NSCLC it was 11.1%; in the assay on SN12C renal, -58.8% (active); with UO-31 renal, -59.1% (active); in the assay with TK-10 renal, -56.7% (active); in the assay on ACHN renal, -72.3% (active). The growth with CAKI-1 renal was 28.5%; in the assay on A498 renal, -25.2% (active); with CCRF-CEM leukemia it was -32.1% (active); in the assay on SR leukemia, -28.1% (active); with RPMI-8226 leukemia it was -44.2% (active); with OVCAR-8 ovarian, -54.5% (active). Also, the growth is -11.8% (active) with OVCAR-5 ovarian; -14.9% (active) in the assay with OVCAR-4 ovarian; 26.8% in the assay on SK-OV-3 ovarian; -18.4% (active) with IGROV1 ovarian; -86.9% (active) in the assay with OVCAR-3 ovarian; -34.5% (active) with HS 578T breast. In the assay with NCI/ADR-RES ovarian, the growth is -33.7% (active).

On to `CCN1CCN(c2nc(C)cc(NCc3cc(Nc4ccnc5cc(Cl)ccc45)ccc3F)n2)CC1`, for which the growth in the assay on SK-MEL-2 melanoma was -49.7% (active); with EKVX NSCLC, 49.4%; with SN12C renal it was 44%; with UO-31 renal, 17.1%; in the assay with TK-10 renal it was 28.9%; in the assay with ACHN renal, 16.9%. Also, the growth is 68.8% with CAKI-1 renal; 15.6% in the assay with A498 renal; -19.4% (active) in the assay on CCRF-CEM leukemia; -18.8% (active) in the assay with SR leukemia; -31.1% (active) in the assay on RPMI-8226 leukemia; 17.4% with OVCAR-8 ovarian. Also, the growth is 17.8% with OVCAR-5 ovarian; 26.1% in the assay on OVCAR-4 ovarian; 31.5% in the assay with SK-OV-3 ovarian; 15.8% in the assay with IGROV1 ovarian; 10.5% with OVCAR-3 ovarian; 9.27% (active) in the assay on HS 578T breast. Besides, in the assay with NCI/ADR-RES ovarian, the growth was 24.6%.

Regarding `Cc1ccc(Cl)c(NS(=O)(=O)c2ccc(-c3cnc(C4CC4)o3)cc2)c1`, the growth in the assay with SK-MEL-2 melanoma is 56.9%; in the assay with EKVX NSCLC it was 31.4%; in the assay with SN12C renal, 60.7%; in the assay on UO-31 renal it was 44.3%; with TK-10 renal, 68.5%; in the assay on ACHN renal, 36%. For the same compound, the growth with CAKI-1 renal was 36.6%; with A498 renal, -5.72% (active); with CCRF-CEM leukemia it was 14.1%; with SR leukemia it was 15.7%; in the assay on RPMI-8226 leukemia, 18.8%; in the assay on OVCAR-8 ovarian, 28.1%. The growth was 26.4% in the assay on OVCAR-5 ovarian; 48.3% in the assay with OVCAR-4 ovarian; 44.5% with SK-OV-3 ovarian; 27% in the assay on IGROV1 ovarian; -1.26% (active) in the assay with OVCAR-3 ovarian; 13.5% with HS 578T breast. The growth in the assay with NCI/ADR-RES ovarian was 19.5%.

As to `Cc1cc(NCc2cc(Nc3ccnc4cc(Cl)ccc34)ccc2F)nc(N2CCN(c3ccccc3)CC2)n1`, the growth with SK-MEL-2 melanoma was 84.5%; in the assay with EKVX NSCLC it was 64.8%; with SN12C renal it was 49.9%; in the assay with UO-31 renal it was 36.1%; in the assay on TK-10 renal, 88.7%; in the assay with ACHN renal, 69.2%. In addition, the growth was 72.3% in the assay on CAKI-1 renal; 14.1% with A498 renal; -7.8% (active) in the assay with CCRF-CEM leukemia; -24.6% (active) in the assay with SR leukemia; 42.8% in the assay with RPMI-8226 leukemia; 58.8% with OVCAR-8 ovarian. Also, the growth in the assay on OVCAR-5 ovarian was 92.6%; in the assay on OVCAR-4 ovarian, 46.2%; with SK-OV-3 ovarian it was 55.1%; in the assay with IGROV1 ovarian, 41.6%; in the assay on OVCAR-3 ovarian, 5.88% (active); with HS 578T breast it was 47.9%. For the same compound, the growth in the assay on NCI/ADR-RES ovarian is 56.5%.
